The list is not random: actives were taken first. Their share in the collection is about 0.97%.
TLR4-MyD88 BLA = blocks binding of human TLR4 to MyD88 | inhibition, % at 8.4 µM | 200,000 compounds, 0.18% hits | HeLa CL3-4 TLR4/MyD88 BLA complementation, FRET ratio; in the data active means inhibition above about 25%;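 further: 0% = vehicle and 100% = reference inhibitor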
Bfl-1 A1 inh = inhibitors of the anti-apoptotic protein A1, read as caspase activation; 330,000 compounds, 0.066% hits; caspase activation, % (test concentration not listed); AID 2462; MEF A1-2A-BIM cells, Caspase-Glo 3/7 luminescence, 3 h; percent of clofoctol response, vehicle zero;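 active means over half of replicate activation scores above 10%, or exactly half above 10 with the replicate mean above 10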
TLR9-MyD88 block = TLR9-MyD88 interaction inhibition | CHO BLA complementation TLR9-MyD88, CCF4 FRET ratio | inhibition, % at 4.98 µM | 340,000 compounds, 0.21% hits | AID 504734;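 active means inhibition above the mean over all tested compounds plus 3 SD, cut at about 21% in these data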;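 further: 0% = DMSO only wells and 100% = clavulanate BLA inhibitor control wells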
Target sequence (Q99836 whole entry, looked up): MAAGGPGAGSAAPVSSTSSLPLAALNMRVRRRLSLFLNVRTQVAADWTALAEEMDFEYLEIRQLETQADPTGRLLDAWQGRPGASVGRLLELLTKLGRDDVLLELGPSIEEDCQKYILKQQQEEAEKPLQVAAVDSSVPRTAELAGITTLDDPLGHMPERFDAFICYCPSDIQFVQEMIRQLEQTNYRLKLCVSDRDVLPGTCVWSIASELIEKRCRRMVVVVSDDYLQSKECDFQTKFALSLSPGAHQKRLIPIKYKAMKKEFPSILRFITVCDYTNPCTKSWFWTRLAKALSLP
Target sequence (Q9NR96 whole entry, looked up): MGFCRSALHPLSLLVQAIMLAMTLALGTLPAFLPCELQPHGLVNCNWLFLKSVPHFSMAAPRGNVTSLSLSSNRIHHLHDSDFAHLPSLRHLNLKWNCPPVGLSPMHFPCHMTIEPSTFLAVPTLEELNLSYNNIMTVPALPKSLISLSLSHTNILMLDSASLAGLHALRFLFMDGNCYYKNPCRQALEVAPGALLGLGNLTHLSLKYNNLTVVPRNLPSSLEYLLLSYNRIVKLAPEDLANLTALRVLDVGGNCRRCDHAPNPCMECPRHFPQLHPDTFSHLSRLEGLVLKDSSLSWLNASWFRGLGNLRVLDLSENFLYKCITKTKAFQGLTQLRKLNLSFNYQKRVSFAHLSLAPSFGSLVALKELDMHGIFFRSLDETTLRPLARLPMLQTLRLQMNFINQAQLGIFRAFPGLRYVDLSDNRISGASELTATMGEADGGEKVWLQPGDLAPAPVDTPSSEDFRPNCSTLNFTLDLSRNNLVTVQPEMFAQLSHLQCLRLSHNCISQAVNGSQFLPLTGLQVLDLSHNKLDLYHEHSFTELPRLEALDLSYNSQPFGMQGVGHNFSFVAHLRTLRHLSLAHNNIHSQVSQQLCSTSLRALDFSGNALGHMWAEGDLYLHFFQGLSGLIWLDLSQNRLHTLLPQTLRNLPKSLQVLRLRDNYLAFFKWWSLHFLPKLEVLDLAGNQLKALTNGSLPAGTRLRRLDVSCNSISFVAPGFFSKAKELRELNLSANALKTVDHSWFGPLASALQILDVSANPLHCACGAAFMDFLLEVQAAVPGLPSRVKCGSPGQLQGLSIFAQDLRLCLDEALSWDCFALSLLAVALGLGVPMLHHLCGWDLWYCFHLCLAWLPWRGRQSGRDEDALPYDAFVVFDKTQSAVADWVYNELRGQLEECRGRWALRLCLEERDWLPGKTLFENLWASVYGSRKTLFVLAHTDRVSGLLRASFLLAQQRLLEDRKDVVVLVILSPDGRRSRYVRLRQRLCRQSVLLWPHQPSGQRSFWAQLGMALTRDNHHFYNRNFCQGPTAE
NOD2 RIPK2 PPI = inhibitors of human NOD2-RIPK2 interaction; AID 624267; O43353; inhibition, % at 4.98 µM; 360,000 compounds, 0.38% hits; CHO BLA complementation NOD2-RIPK2, CCF4 ratio; in the data active means inhibition above about 21%;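 further: 0% = vehicle only and 100% = reference blocker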
NTR1 agonist = NTR1 (human) agonism | P30989 | NTR1-U2OS beta-arrestin-GFP spot imaging, agonist mode | activation, % at 20 µM | 330,000 compounds, 0.17% hits;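 active means activation at or above 40% of the spot to cytoplasm intensity ratio, with at least 20 cells analyzed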;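 further: 0% = DMSO without peptide and 100% = 100 nM NTR1 peptide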
B2AR ag = human beta-2 adrenergic receptor agonism by FAP; P07550; 340,000 compounds, 0.43% hits; response, % (test concentration not listed); Am2.2-beta2AR cells, FAP receptor internalization, flow cytometry;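 active means response above a set limit, near 3 SD of response in nonfluorescent compounds, cut at about 42% in these data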
TLR4 MyD88 cnf = confirmation of human TLR4-MyD88 binding inhibitors; shares compounds with TLR4-MyD88 BLA; HeLa CL3-4 BLA complementation, CCF4 FRET ratio; inhibition, % at 8.4 µM; 350 compounds, 50% hits;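 active means mean inhibition across three repeat runs above about 25% carried over from the earlier screen, limit read from the data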;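 further: plate controls were DMSO only for no effect and clavulanic acid blocking BLA at full dose for full effect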
BLA inhibitor ct = counter-screen for TLR4-MyD88 inhibitors: beta-lactamase reporter inhibitors. shares compounds with TLR4-MyD88 BLA. HeLa BLA reporter, CCF4 FRET ratio. inhibition, % at 8.4 µM. 350 compounds, 63% hits;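 active means mean inhibition over three repeats above about 26% taken from the earlier screen, limit read from the data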;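 further: HeLa cells stably expressing beta-lactamase reporter as counterscreen for TLR4-MyD88 inhibitors; 0% = DMSO and 100% = clavulanic acid full inhibition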
TLR9-MyD88 cf = confirmation of human TLR9-MyD88 binding inhibitors; shares compounds with TLR9-MyD88 block; CHO TLR9/MyD88 BLA complementation, CCF4 FRET ratio; inhibition, % at 4.98 µM; 680 compounds, 51% hits; AID 540250;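 active means mean inhibition across three repeats above about 21% taken from the earlier screen, limit read from the data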;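 further: blue over green emission ratio reports constitutive TLR9 MyD88 association via BLA complementation; 0% = DMSO vehicle wells and 100% = clavulanate BLA inhibitor wells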
BLA counter-1 = counter-screen for TLR9-MyD88 inhibitors: non-selective beta-lactamase inhibitors | shares compounds with TLR9-MyD88 block | CHO-BLA cells, CCF4 FRET ratio, BLA reporter | inhibition, % at 4.98 µM | 680 compounds, 7% hits;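 active means mean inhibition above a 50% cutoff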;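 further: counterscreen of TLR9-MyD88 hits on CMV-driven BLA in CHO-K1 cells; 0% = DMSO alone and 100% = clavulanate blocking BLA; higher means less blue over green ratio so more BLA blockade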
TLR9 CHO cytotox = CHO cell toxicity counter-screen for TLR9-MyD88 inhibitors | inhibition, % at 4.98 µM | shares compounds with TLR9-MyD88 block | 680 compounds, 39% hits | TLR9-MyD88 CHO cells cytotoxicity, luminescence; in the data active means inhibition above about 11%
NOD2 RIPK2 conf = confirmation of human NOD2-RIPK2 interaction inhibitors; 1,200 compounds, 70% hits; shares compounds with NOD2 RIPK2 PPI; inhibition, % at 4.98 µM; AID 624370; CHO cells, NOD2-RIPK2 BLA complementation, CCF4 FRET;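 active means mean inhibition across replicates above a set limit taken from the earlier primary screen, cut at about 21% in these data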;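 further: 0% = DMSO-only wells and the high end = clavulanate BLA-blocked wells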
BLA counter-2 = counter-screen for NOD2-RIPK2 interaction inhibitors: BLA reporter; shares compounds with NOD2 RIPK2 PPI; CHO BLA reporter, CCF4 FRET ratio, counterscreen; inhibition, % at 4.98 µM; 1,200 compounds, 57% hits; AID 624371;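 active means mean inhibition above the low-control mean inhibition plus three low-control SD, cut at about 11% in these data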;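 further: 0% = DMSO only wells and 100% = clavulanate high control wells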
Numbers without * were called inactive; i = inactive; ? = inconclusive; . = no result given.

SMILES	TLR4-MyD88 BLA	Bfl-1 A1 inh	TLR9-MyD88 block	NOD2 RIPK2 PPI	NTR1 agonist	B2AR ag	TLR4 MyD88 cnf	BLA inhibitor ct	TLR9-MyD88 cf	BLA counter-1	TLR9 CHO cytotox	NOD2 RIPK2 conf	BLA counter-2
CC(C)CN(C(=O)CCCc1nc2ccccc2c(=O)[nH]1)c1c(N)n(Cc2ccccc2)c(=O)[nH]c1=O	.	0.2	-10.5	-5.1	1.0	-12.6	.	.	.	.	.	.	.
CC(C)Nc1nc(Cl)nc(N(C#N)CN2C(=O)c3ccccc3S2(=O)=O)n1	.	0.4	-11.7	0.5	8.7	10.5	.	.	.	.	.	.	.
Cc1[nH]c2ccccc2c1/C=N/Nc1ccc([N+](=O)[O-])cc1	31.0*	-0.7	25.8*	28.1*	.	-274.8	23.9	42.6*	16.9	14.6	3.9	30.4*	42.5*
CC(C)(C)NC(=O)C(c1ccccc1F)n1c(=O)c(-c2ccco2)nc2ccccc21 (stereo not given)	.	.	.	-12.8	.	.	.	.	.	.	.	.	.
Cc1ccc(C)c(S(=O)(=O)Nc2cc3c4c(c2)CCN4C(=O)CC3)c1	.	1.1	-3.7	-1.0	0.2	0.0	.	.	.	.	.	.	.
CN(C)Cc1ccccc1Sc1ccccc1Br	9.3	0.9	9.3	-0.3	-2.1	-1.0	.	.	.	.	.	.	.
O=c1[nH]c2ccccc2nc1/C=C/c1ccc(O)cc1	35.7*	.	36.1*	38.3*	3.8	-1.2	30.1*	52.9*	19.2	20.9	6.3	42.0*	52.6*
C/C(=N\Nc1ccc([N+](=O)[O-])cc1)c1ccc2c(c1)OCO2	31.9*	-0.3	31.9*	23.4*	2.7	-7.5	34.7*	60.4*	27.7*	27.0	7.7	19.1	24.9*
O=C(O)c1ccccc1-c1ccc(/C=C/c2cc(C(F)(F)F)[nH]c(=O)n2)o1	26.4*	.	38.9*	20.2	-0.7	0.6	19.0	32.9*	24.6*	31.5	1.3	.	.
Cn1c(-c2c(N)n(-c3ccccc3)c3nc4ccccc4nc23)nc2ccccc21	54.1*	0.4	46.6*	55.0*	.	17.1	48.5*	76.0*	42.2*	46.4	12.2*	71.0*	72.9*
COc1cccc(-n2ccnc2SCC(=O)N2CCCc3ccccc32)c1	-11.2	0.1	-0.2	5.8	4.9	6.1	.	.	.	.	.	.	.
CNC(=O)COC(=O)c1ccccc1C(=O)c1ccc(Cl)c([N+](=O)[O-])c1	31.6*	.	25.4*	24.5*	.	16.4	22.0	5.3	23.2*	18.5	7.6	52.9*	6.8
COC1CCCCC1Nc1ccc(C)c(C)c1 (stereo not given)	-0.4	1.5	-1.3	-3.8	0.4	3.6	.	.	.	.	.	.	.
Cc1ccc(-c2csc(/C=C3\SC(C)C(=O)N3CC(=O)Nc3ccccc3F)n2)cc1 (stereo not given)	.	-0.1	-6.3	-13.0	3.3	8.3	.	.	.	.	.	.	.
COc1cc(/C=C/C(=O)CC(=O)/C=C/c2ccc(O)c(OC)c2)ccc1O	32.1*	0.2	28.4*	37.0*	8.3	-70.9	20.0	42.7*	30.2*	26.3	7.4	59.2*	61.0*
OCCNc1c2ccccc2nc2c(F)c(F)c(F)c(F)c12	69.4*	0.3	31.9*	1.7	.	-90.7	83.8*	106.7*	42.7*	49.2	82.1*	.	.
CC(Oc1ccc(F)cc1F)C(=O)NNC(=S)NCC1CCCO1 (stereo not given)	.	1.0	5.7	-4.3	0.7	1.0	.	.	.	.	.	.	.
Nc1ccc2c3c(cccc13)C(=O)N(c1ccccc1)C2=O	25.2*	.	28.2*	31.2*	.	-67.2	18.0	38.8*	12.8	15.6	3.6	35.7*	42.3*
Cc1ccc(NC2=Nc3ccccc3N3C2=Nc2c(c(C)nn2-c2ccccc2)C3c2ccc(O)c(O)c2)cc1 (stereo not given)	51.4*	.	66.1*	65.9*	.	-0.2	53.5*	83.8*	58.5*	65.8*	4.5	74.3*	81.2*
COc1cccc(C2=CC(c3ccc(N(C)C)cc3)n3ncnc3N2)c1 (stereo not given)	-3.0	-4.0	.	.	-2.1	.	.	.	.	.	.	.	.
Cn1c(=O)c(NCCc2ccccc2)c2c3c(cccc31)C(=O)c1ccccc1-2	38.6*	0.0	36.7*	37.9*	-3.5	.	39.1*	64.0*	36.6*	38.1	-1.9	62.7*	70.9*
COc1ccc(-c2cc3ccc(OCC(C)=O)cc3oc2=O)cc1	.	?	-7.5	0.7	-0.8	3.9	.	.	.	.	.	.	.
Cc1cc(Cl)n2c(nc3ccccc32)c1C#N	45.3*	.	-3.9	23.3*	.	98.7*	52.1*	55.9*	.	.	.	86.5*	62.7*
Cc1ccnc(N2C(=O)c3cccc4c([N+](=O)[O-])ccc(c34)C2=O)c1	91.8*	0.1	78.6*	88.0*	1.1	8.1	90.2*	112.9*	58.0*	81.7*	93.1*	91.9*	83.2*
CC(=O)Nc1sc(/C(C#N)=C\c2cccc(Cl)c2)nc1-c1ccc(C)cc1	31.1*	0.2	32.0*	20.4	.	i	86.3*	111.9*	79.8*	80.6*	2.0	.	.
CCN(CC(=O)Nc1ccc(N2CCOCC2)cc1)C(=O)c1ccc(C#N)cc1	6.4	0.6	0.8	2.4	-1.5	0.1	.	.	.	.	.	.	.
CCCCCCc1c(O)nc(SCC(=O)O)[nH]c1=O	.	0.2	3.0	-5.5	.	0.8	.	.	.	.	.	.	.
COc1cccc(-c2ncc3ccccc3c2COC(=O)c2cccc(Br)c2)c1	.	0.1	-3.6	-9.4	2.3	-2.6	.	.	.	.	.	.	.
CCN1CCc2c(sc(NC(=O)Nc3ccc(Cl)c(Cl)c3)c2C(N)=O)C1	35.1*	-0.9	48.0*	40.9*	.	i	37.5*	60.1*	14.6	9.6	20.1*	24.5*	30.0*

Screening results from PubChem.
